Compound activity: PubChem BioAssay, several laboratories
UGM FP inh = blocks M. tuberculosis UGM enzyme | purified UGM, fluorescence polarization probe displacement | inhibition, % at 10 µM | hit rate 0.06% among 320,000; in the data active = inhibition above about 10%, passing the limit was not always enough
Mtb bLac sens = beta-lactam sensitization of Mtb H37Rv; M. tuberculosis H37Rv growth with meropenem, percent inhibition; inhibition, % at 25 µM; hit rate 0.27% among 330,000; call rule not given here;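 note: growth measured after seven days incubation then overnight dye step; 0% = bacteria only wells and 100% = bacteria with antibiotic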
Rv3671c protease = inhibits the M. tuberculosis serine protease Rv3671c; P9WHR9; inhibition, % at 5.96 µM; hit rate 0.048% among 320,000; AID 2606; in the data active = inhibition above about 38%;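 note: extracellular domain of Rv3671c used as enzyme; 0% = enzyme with DMSO and 100% = no enzyme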
Target sequence (P9WHR9 whole entry, looked up, the tested form may be a part): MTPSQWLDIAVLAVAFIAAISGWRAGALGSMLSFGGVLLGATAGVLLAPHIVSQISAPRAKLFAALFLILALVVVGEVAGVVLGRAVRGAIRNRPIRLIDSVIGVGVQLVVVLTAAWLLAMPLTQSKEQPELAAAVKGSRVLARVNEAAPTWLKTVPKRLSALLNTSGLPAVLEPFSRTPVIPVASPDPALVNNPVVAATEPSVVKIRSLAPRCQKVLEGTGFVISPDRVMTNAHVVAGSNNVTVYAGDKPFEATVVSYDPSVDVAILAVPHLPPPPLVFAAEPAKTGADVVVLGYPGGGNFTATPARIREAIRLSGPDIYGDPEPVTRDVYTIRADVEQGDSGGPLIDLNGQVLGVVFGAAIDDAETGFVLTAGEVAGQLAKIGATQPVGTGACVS
RecA intein inh = blocks M. tuberculosis RecA intein splicing. P9WHJ3. hit rate 0.75% among 290,000. cell-free RecA intein splicing, fluorescence. inhibition, % (test concentration not listed); in the data active = inhibition above about 30%;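 note: 0% = vehicle wells and 100% = reference inhibitor control wells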
CCHF vOTU inh-1 = blocks the CCHF virus ovarian tumor domain protease; CCHFV vOTU protease, Pep-AMC fluorescence; inhibition, % at 11.5 µM; hit rate 0.55% among 370,000; note: 0% = vehicle wells with enzyme and 100% = no enzyme wells
CCHF vOTU inh-2 = CCHFV vOTU protease inhibition, confirmation; inhibition, % at 11.5 µM; shares compounds with CCHF vOTU inh-1; hit rate 17% among 1,900; Recombinant CCHFV vOTU, Pep-AMC fluorescence
Starred values were filed as active, the others as inactive; / = no result shown; ! = repeats disagree. In the library only some 1.2% were active in any assay of this set; here they are far more common. Cut-off read from the data, not from the text of the source, unless noted: active = inhibition above about 30%; inactive = the rest.

SMILES | UGM FP inh | Mtb bLac sens | Rv3671c protease | RecA intein inh | CCHF vOTU inh-1 | CCHF vOTU inh-2
CCOC(=O)[C@]12CCCCC/C=C\1N(Cc1ccc(OC)cc1)C(=O)[C@H]2CC(=O)NCc1ccc(OC)c(OC)c1 | / | / | / | / | 10 | /
COC(=O)C1CN(CCc2ccccc2)CCS(=O)(=O)N1Cc1ccccc1 (stereo unspecified) | / | / | / | / | -5 | /
CC(C)(C)C(=O)[C@@H]1[C@@H]2C(=O)N(C3CCCCC3)C(=O)[C@@H]2[C@H]2c3ccccc3C=CN12 | -1 | 3 | -19 | / | 33* | 13
CCc1ccc(/C=c2\s/c(=C\C(=O)C(C)(C)C)[nH]c2=O)cc1 | -3 | 100 | -18 | 13 | 36* | 8
COC(=O)C1CN(Cc2ccc(F)cc2)CCS(=O)(=O)N1Cc1cn(Cc2ccc(F)cc2)nn1 (stereo unspecified) | / | / | / | / | 30* | -10
Cc1ccc(-c2cc(-c3ccccc3)nc(Cl)n2)cc1 | 1 | 93 | -10 | 2 | -2 | /
CC[C@H]1C=C[C@@H](C(=O)NS(=O)(=O)c2ccc(C)cc2)N(C(C)=O)C1 | / | / | / | / | -5 | /
Cc1cc(N2C(=O)C(O)=C(C(=O)c3cc4ccccc4o3)C2c2cccc(Br)c2)no1 (stereo unspecified) | 2 | 14 | -12 | -2 | 32* | 18
Nc1ccc2c(c1)Cc1cc(N)c(Cl)cc1-2 | / | / | / | / | 31* | -9
CC(=O)c1cccc(-c2ccnc3c2CC(C(=O)Nc2cccc(C(F)(F)F)c2)O3)c1 (stereo unspecified) | / | / | / | / | 33* | -8
S=C(NCc1cccc(Cl)c1)OC1CCC12CCC(c1ccccc1)CC2 (stereo unspecified) | / | / | / | / | 6 | /
CC(/C=C1\SC(=S)N(c2ccc(C(=O)O)cc2)C1=O)=C\c1ccccc1 | -3 | 6 | -41 | 2 | 30* | 4
C[C@@H]1CN(c2ccc(N3CCN(C(=O)OC(C)(C)C)C[C@H]3C)cc2C#N)CCN1Cc1ccccc1 | / | / | / | / | 9 | /
COc1ccc(/C=C/S(=O)(=O)NC2CCCC2)c(CNC(=O)OC(C)(C)C)c1 | / | / | / | / | 8 | /
NC(=S)NNc1cccc2cccnc12 | 0 | 8 | -81 | 28 | 101* | 34*
COc1ccc2c(c(-c3ccccc3)cn2C)c1-c1ccccc1 | / | / | / | / | -3 | /
O=C(C[C@@H]1C/C=C/CCCC(=O)O[C@H](c2ccccc2)CNC1=O)N[C@H](CO)Cc1ccccc1 | 0 | -1 | 3 | / | 31* | -25
CC1CCc2cc(F)cc3c(=O)c(C(=O)O)cn1c23 (stereo unspecified) | 0 | 32 | 5 | 2 | 32* | -9
C=CCc1cccc(/C=N/c2ncccc2O)c1O | 3 | 4 | -7 | 0 | 59* | 16
CN1CCS/C1=C\C=C1/SC(=S)N(CC(=O)O)C1=O | / | / | / | / | 30* | 13
O=C1c2ccccc2[C@@H]2C[C@@H](O)[C@H](Nc3cccc4ccccc34)CCN12 | / | / | / | / | 54* | -21
CC1(C)OC(c2ccccc2)=C/C(=C/C=C2C(=O)NC(=O)NC2=O)O1 | 1 | 11 | -204 | -3 | 30* | -1
CCOc1ccc(NS(=O)(=O)c2ccc(Cl)c(N=Nc3c(O)[nH]c(=S)[nH]c3=O)c2)cc1Br | / | / | / | / | 33* | 3
S=c1[nH]nc(C2CCCCC2)n1/N=C/C(Cl)=C\c1ccccc1 | -2 | -3 | -3 | 10 | -5 | /
COc1ccc(C2C(C#N)=C(N)Oc3c2c(-c2ccccc2)nn3-c2ccccc2)c(OC)c1OC (stereo unspecified) | / | -9 | -14 | 6 | 11 | /
SMILES | UGM FP inh | Mtb bLac sens | Rv3671c protease | RecA intein inh | CCHF vOTU inh-1 | CCHF vOTU inh-2
COc1ccccc1CNC(=O)C1CCC(CNc2c(N3CCC(C)CC3)c(=O)c2=O)CC1 (stereo unspecified) | -2 | -1 | -1 | -1 | 31* | -6
CC(=O)C1C(=O)c2c(cccc2[N+](=O)[O-])C1=Nc1ccccc1C (stereo unspecified) | -1 | 10 | 4 | -4 | -12 | /
CCCC[C@@H]1C(=O)N2N=Cc3cscc3[C@H]2N2N=Cc3cscc3[C@@H]12 | / | / | / | / | 5 | /
CCN(CC)C(=O)CC[C@H]1CC[C@]2(CCCN(Cc3ccc(OC)cc3)C2)O1 | / | / | / | / | -3 | /
CCCCC[C@H](C)N1C[C@H](COCc2ccccc2)Oc2cc(N3CC[C@@H](N(C)C)C3)ccc2S1(=O)=O | / | / | / | / | 37* | 3
Cc1cc(C)c[n+](C2=C([O-])c3ccccc3C(=O)/C2=N\S(=O)(=O)c2cccs2)c1 | 4 | 1 | -18 | 2 | 8 | /
Cc1ccccc1Cn1nnc2c1C(=O)c1ccccc1C2=O | 0 | 6 | -12 | / | 17 | /
CCN(CC)C(=O)CC[C@@H]1CC[C@]2(CCCN(S(=O)(=O)c3ccccc3)C2)O1 | / | / | / | / | 8 | /
CC(COc1cccc(C#N)c1)CN1CCC(C(O)(c2ccccc2)c2ccccc2)CC1 (stereo unspecified) | / | / | / | / | 20 | /
N#CCC[C@H]1CC[C@]2(CCCN(C(=O)c3ccccc3)C2)O1 | / | / | / | / | 6 | /
COCCn1c(SCC(=O)NN2C(=O)NC(C)(c3ccccc3)C2=O)nnc1-c1ccncc1 (stereo unspecified) | 0 | 1 | 0 | / | 35* | -21
Cc1cccc(CS(=O)(=O)c2ncc(Cl)c(C(=O)NCc3ccccc3)n2)c1 | -3 | 3 | -5 | 0 | 0 | /
CCCCCCCCN1C(=O)[C@H](CC(=O)NCc2ccccc2)C[C@@]2(C(=O)OCC)CCCC=C12 | / | / | / | / | 33* | 5
COC(=O)[C@@]12C[C@@H](CC(=O)N3CCN(C(=O)c4ccco4)CC3)C(=O)N(CCc3ccc(OC)c(OC)c3)C1=CCC(C)(C)C2 | / | / | / | / | 1 | /
CCCCC[C@@H](C)N1C[C@@H](COCc2ccccc2)Oc2cc(N3CCC[C@@H]3CO)ccc2S1(=O)=O | / | / | / | / | 35* | 8
C=CCn1c(NS(=O)(=O)c2ccccc2)c(S(=O)(=O)c2ccc(C)cc2)c2nc3ccccc3nc21 | 3 | -3 | -233 | -1 | 33* | -14
COc1ccc(Cn2cc(CN3[C@@H](Cc4ccccc4)COc4cc(Br)ccc4S3(=O)=O)nn2)cc1 | / | / | / | / | 2 | /
O=C(NC1CCCCN(Cc2ccc(Cl)cc2)C1=O)C(c1ccccc1)c1ccccc1 (stereo unspecified) | / | / | / | / | 4 | /
CN(CCCOC(=O)c1cc2ccccc2o1)C1CN(Cc2cn(Cc3ccc([N+](=O)[O-])cc3)nn2)S(=O)(=O)C1 (stereo unspecified) | / | / | / | / | 0 | /
CCCCCN1CCCCC(NC(=O)c2ccc3ccccc3c2)C1=O (stereo unspecified) | / | / | / | / | 15 | /
O=C(NCc1nnc(SCc2ccc(F)cc2)n1-c1ccc(F)cc1)C12CC3CC(CC(C3)C1)C2 | 1 | 70 | -5 | 8 | 34* | -9
COc1ccc2nc(NC(=O)CCn3cccc3)sc2c1 | -1 | -2 | -3 | 0 | -3 | /
Nc1cccc2cnccc12 | 1 | 9 | 1 | / | 48* | -16
C=CCn1c(COc2ccc(F)cc2)nnc1SCC(=O)c1c[nH]c2c(CC)cccc12 | -1 | 2 | -9 | -4 | 37* | 3
CCCOc1ccc(N)cc1N | 6 | 25 | -43 | 30* | 85* | 22
O=C(CN1CCc2onc(-c3ccc(-n4cc(COc5ccc([N+](=O)[O-])cc5)nn4)cc3)c2C1=O)N1CCOCC1 | / | / | / | / | -3 | /
COc1ccc2nc(NC(=O)CCN3C(=S)NC(C)(C)CC3C)sc2c1 (stereo unspecified) | 0 | 3 | -12 | -1 | 36* | -25
COC1=C(Nc2ccc(C)cc2)C(=O)c2ccccc2C1=O | 1 | 7 | -123 | 5 | 55* | -9
CC(c1ccc(NC(=O)OC(C)(C)C)cc1)c1cn(C)c2ccccc12 (stereo unspecified) | / | / | / | / | 6 | /
CCc1cc(-c2onc(C)c2-c2cscn2)c(O)cc1OC | -2 | -1 | -7 | 2 | 31* | -7
